# Screening data deposited in PubChem BioAssay by The Scripps Research Institute Molecular Screening Center.
# This is a sample that favours compounds with a hit; in the whole collection about 1.8% have one here.
# GSTO1 inh: inhibitors of recombinant GSTO1, primary screen, counter-screen for RBBP9 inhibitor project, biochemical, fluorescence polarization; activity-based probe fluorescence polarization; inhibition, % at 5.96 µM; actives 1.1% (n = 300,000); AID 1974, 2009;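 active means inhibition above the campaign mean inhibition plus 3 SD, cut at about 35% in these data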;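 further: 0% = GSTO1-1 with DMSO and 100% = wells lacking GSTO1-1 enzyme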
# Target sequence (P78417 whole entry, looked up): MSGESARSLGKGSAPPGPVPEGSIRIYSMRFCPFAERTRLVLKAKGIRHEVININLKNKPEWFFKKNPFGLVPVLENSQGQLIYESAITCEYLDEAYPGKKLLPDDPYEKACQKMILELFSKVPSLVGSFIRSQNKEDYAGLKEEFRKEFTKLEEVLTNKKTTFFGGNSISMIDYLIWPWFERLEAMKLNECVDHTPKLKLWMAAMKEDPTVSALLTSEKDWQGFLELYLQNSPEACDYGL
# LYPLA2 inh: LYPLA2 inhibitors, primary screen, counter-screen for PME1 inhibitor project, biochemical, fluorescence polarization, FP-Rh probe ABPP | Acyl-protein thioesterase 2 (Homo sapiens), O95372 | recombinant LYPLA2 | inhibition, % at 5.9 µM | actives 0.38% (n = 320,000) | AID 2177, 2009;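 active means inhibition above the screen-wide mean plus 3 SD, limit set per campaign, cut at about 26% in these data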;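 further: 0% = LYPLA2 with DMSO and 100% = wells lacking LYPLA2 enzyme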
# Fam108B inh: mouse Fam108B serine hydrolase inhibitors, primary screen, counter-screen for RBBP9 inhibitor project, biochemical, fluorescence polarization. recombinant Fam108B, FP-Rh probe fluorescence polarization. inhibition, % at 9.51 µM. actives 0.33% (n = 300,000). AID 1947, 2009;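 active means inhibition above the screen mean inhibition plus 3 SD, computed separately per campaign, cut at about 18% in these data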;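 further: inhibitors lower polarization as less probe binds the enzyme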
# LYPLA1 inh: LYPLA1 inhibitors, primary screen, counter-screen for PME1 inhibitor project, biochemical, fluorescence polarization, FP-Rh probe ABPP. recombinant LYPLA1. inhibition, % at 5.9 µM. actives 0.16% (n = 320,000). AID 2174, 2009;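 active means inhibition above the mean of all tested compounds plus 3 SD, set per campaign, cut at about 14% in these data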;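 further: inhibitors block serine hydrolase probe labeling of LYPLA1 so polarization falls; 0% = enzyme with DMSO and 100% = wells lacking LYPLA1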
# PAD4 FP inh: human PAD4 inhibitors, primary screen, biochemical, fluorescence polarization, 1536-well format; actives 0.41% (n = 330,000); Protein-arginine deiminase type-4 (Homo sapiens), Q9UM07; inhibition, % at 6.36 µM; recombinant PAD4, RCA probe fluorescence polarization; AID 485272, 2010;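 active means percent inhibition above a cutoff equal to the mean of all tested compounds plus 3 SD, cut at about 15% in these data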;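 further: 0% = PAD4 with RCA probe and DMSO and 100% = probe without PAD4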
# PME-1 primary: PME-1 inhibitors via competitive probe labeling, primary screen, biochemical, fluorescence polarization, FP-Rh probe, HTS; AID 2130, 2009; recombinant PME-1; Protein phosphatase methylesterase 1 (Homo sapiens), Q9Y570; inhibition, % at 5.9 µM; actives 0.53% (n = 320,000);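 active means inhibition above the campaign mean of all compounds plus 3 SD, cut at about 26% in these data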;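 further: competitive labeling of PME-1 active site by serine hydrolase directed probe; 0% = PME-1 with DMSO and 100% = wells lacking PME-1 enzyme; inhibitors block probe labeling so polarization falls and inhibition rises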
# Target sequence (Q9Y570 whole entry, looked up): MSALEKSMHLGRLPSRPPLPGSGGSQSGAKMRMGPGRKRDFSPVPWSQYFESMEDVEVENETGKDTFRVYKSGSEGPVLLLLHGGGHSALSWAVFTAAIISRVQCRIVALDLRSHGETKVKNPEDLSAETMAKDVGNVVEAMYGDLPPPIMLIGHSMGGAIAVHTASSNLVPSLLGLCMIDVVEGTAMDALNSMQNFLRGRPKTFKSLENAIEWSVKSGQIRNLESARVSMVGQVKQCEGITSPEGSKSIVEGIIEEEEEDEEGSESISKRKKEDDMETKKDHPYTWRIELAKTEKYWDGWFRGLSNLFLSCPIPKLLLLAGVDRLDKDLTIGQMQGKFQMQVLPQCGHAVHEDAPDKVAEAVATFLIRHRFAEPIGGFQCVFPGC
# Fam108b confirm: mouse Fam108b serine hydrolase inhibitors, confirmation, counter-screen for RBBP9 inhibitor project, biochemical, fluorescence polarization, triplicate. AID 1978, 2009. actives 44% (n = 930). inhibition, % at 9.51 µM. shares compounds with Fam108B inh. recombinant Fam108b, FP-Rh probe fluorescence polarization;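 active means inhibition above a limit from the primary screen, the mean over all compounds plus 3 SD, cut at about 19% in these data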;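 further: 0% = median of active Fam108b wells and 100% = catalytically dead S170A mutant; inhibitors free the probe so polarization falls as inhibition rises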
# Fam108b ABPP HTS: inhibition of mouse Fam108b by HTS hits, late-stage follow-up, biochemical, gel-based ABPP, soluble recombinant form | shares compounds with Fam108B inh | fluorophosphonate probe | inhibition, % at 20 µM | actives 44% (n = 260) | AID 588649, 2011; in the data active means inhibition above about 40%
# Active calls of the source: *; nt = not tested or not shown.
SMILES,GSTO1 inh,LYPLA2 inh,Fam108B inh,LYPLA1 inh,PAD4 FP inh,PME-1 primary,Fam108b confirm,others
O=C(Nc1cccc(C(F)(F)F)c1)Nc1ccc(N2CCCC2)c(S(=O)(=O)Nc2ccccc2Cl)c1,-26,5,35*,-13,0,20,32*,Fam108b ABPP HTS=95*
O=C(NN1C(=O)/C(=C/C=C/c2ccco2)SC1=S)c1ccncc1,-23,-5,41*,-9,2,-27,10,
O=C(COC(=O)/C=C/c1cccs1)Nc1nc(-c2cccc(Br)c2)cs1,-12,14,21*,-3,-5,44*,5,
CCc1cc2ccccc2nc1Cl,0,0,0,3,1,-1,nt,
Oc1c(Br)cc(Br)c(/C=N/n2c(-c3ccccc3)n[nH]c2=S)c1Br,-15,6,19*,2,-6,38*,16,
C=CCn1c(SCC(=O)NC2CCCCC2)nnc1-c1cccnc1,2,-3,2,-3,1,4,nt,
COc1ccc(CNC(=O)C2CC(=O)N(C3CCCC3)C2)cc1 (stereo not drawn),-4,-6,2,1,4,7,nt,
COc1ccc(Br)cc1CNc1ccc2[nH]c(=O)[nH]c2c1,-10,-4,0,4,-8,5,nt,
Cn1c(=O)[nH]c(=O)c2c1nc(N/N=C/C(Br)=C/c1ccccc1)n2CCO,35*,1,-3,-1,-1,1,nt,
CN(/N=C/c1cc(Br)cc(Br)c1O)c1cccc(C(F)(F)F)n1,7,-1,2,-1,3,-2,nt,
O=C(Nc1cccc(Cl)c1)c1cc(N=Nc2ccc([N+](=O)[O-])cc2Cl)ccc1O,-8,-12,26*,-11,4,22,-1,
O=[N+]([O-])c1ccc(-c2nc(-c3cccs3)c(-c3cccs3)[nH]2)cc1,-20,-8,24*,-22,-19,42*,20*,
O=C(O)C1Nc2c(Cl)cc(Cl)cc2C2C=CCC12 (stereo not drawn),34,18,33*,2,-4,-6,24*,
N#C/C(=C(/O)c1cc2ccccc2o1)c1nc2ccccc2s1,-10,-2,22*,0,-3,9,21*,
CNC(=S)NNC(=O)c1cn(C)nc1C,3,-6,3,-3,-3,-10,nt,
O=C(Cc1ccc(Cl)cc1)Nc1ccc2c(c1)C(=O)NC2=O,1,-7,-1,-3,-3,-14,nt,
COc1ccc(N2C(=O)C(C)C(Cc3ccc(C)cc3)C2=O)cc1 (stereo not drawn),10,5,3,2,3,2,nt,
COc1ccc(OCC(=O)Nc2ccc(N3CCN(C(=O)c4ccccc4C)CC3)cc2)cc1,1,2,13,2,1,0,nt,
CCOC(=O)c1sc(NC(=O)c2cccc(S(=O)(=O)N3c4ccccc4CC3C)c2)cc1C (stereo not drawn),-9,-3,43*,-18,2,33*,21*,
CC(C)c1onc(C(=O)N2CCN(c3ccc(F)cc3)CC2)c1[N+](=O)[O-],10,3,-1,2,-4,1,nt,
CN1C(=O)c2cccc3c(Cl)ccc(c23)C1=O,5,3,1,1,3,2,nt,
CC1=Nc2ccccc2/C1=C\c1sc(Nc2ccc(C)cc2)nc1O,2,-2,23*,-3,-3,52*,5,
CC1(C)CC(=O)C2=C(C1)c1c(ccc3ccccc13)NC2c1cc([N+](=O)[O-])cc([N+](=O)[O-])c1O (stereo not drawn),-335,-10,26*,-6,-1,-5,57*,Fam108b ABPP HTS=50*
O=C(CSc1nnc(NC2CCCCC2)s1)Nc1ccc2c(c1)C(=O)c1ccccc1C2=O,10,1,42*,-6,3,9,3,
COc1cc(/C=N/c2oc(-c3ccccc3)cc2C#N)ccc1O,0,-8,-7,-3,-3,-3,nt,
SMILES,GSTO1 inh,LYPLA2 inh,Fam108B inh,LYPLA1 inh,PAD4 FP inh,PME-1 primary,Fam108b confirm,others
Nc1nc(N)c(N=O)c(OCC2CCCCC2)n1,6,0,2,-2,-2,0,nt,
S=C(NCc1ccc2[nH]c3c(c2c1)CCCC3)Nc1ccccc1,-5,7,21*,-2,-1,9,13,
Cc1c(NC(=O)Nc2ccc(Cl)c(Cl)c2)sc(=S)n1C,-11,11,32*,-7,1,30*,25*,
Cc1ccc(S(=O)(=O)N(CC(=O)NCC2CCCO2)c2cccc([N+](=O)[O-])c2)cc1 (stereo not drawn),11,0,0,0,5,-5,nt,
Cc1ccc(NC(=O)CC(=O)c2ccc([N+](=O)[O-])cc2)cc1S(=O)(=O)Nc1cccc(Cl)c1,-44,-10,25*,-7,-1,9,14,
COc1cc(/C=N/Nc2nc(-c3ccc(S(=O)(=O)N(C)C)cc3)cs2)ccc1O,12,-1,21*,-7,-5,28*,9,
CCOC(=O)c1n[nH]n(-c2cc(Cl)cc(Cl)c2)c1=O,-25,-4,0,-3,1,-3,nt,
Cc1nn(-c2ccccc2)c(Cl)c1C=NNc1ccc(S(=O)(=O)Nc2ccccc2C(=O)O)cc1[N+](=O)[O-],nt,nt,nt,nt,nt,nt,nt,Fam108b ABPP HTS=0
Cc1cc(C(=O)CCl)c(C)n1CCc1ccc(Cl)cc1,88*,-2,-2,-5,-2,17,nt,
CS(=O)(=O)c1cccc(-c2nnc(NC(=O)c3ccc4ncsc4c3)o2)c1,1,4,-6,2,-3,-6,nt,
CCNC(=O)N1c2ccc(OCC)cc2C(C)=CC1(C)C,18,4,-1,2,-7,2,nt,
COc1ccc(OCC(=O)OCC(=O)NC2CCCCC2C)cc1 (stereo not drawn),nt,1,nt,-2,1,1,nt,
C[C@H](CO)N1C[C@H](C)[C@@H](CN(C)S(=O)(=O)c2ccccc2)Oc2c(NC(=O)Nc3ccc4c(c3)OCO4)cccc2C1=O,nt,nt,nt,nt,2,nt,nt,
COc1cccc(=O)c2c(C)n(-c3ccc(C(=O)O)cc3)c(C)c12,30,2,18*,0,3,-17,1,
O=C(NC(CSCc1ccccc1)C(=O)N/N=C/c1ccc(O)cc1O)c1ccc([N+](=O)[O-])cc1 (stereo not drawn),-36,-21,23*,-29,-4,0,-10,
C/C(=N\OCc1nc2ccccc2c(=O)n1/N=C/c1cc([N+](=O)[O-])ccc1O)c1ccccc1,-3,-18,19*,-13,-5,0,-10,
